Results on 104 compounds are retold here after ChEMBL document CHEMBL3988442, “University of Dundee, Small-Polar-MMV Screening Library” (2021).

The whole screen tested about 38,000 compounds, of which about 1,200 (3.2%) showed an effect of 50% or more. The median lay at about -58%. This is one part of a sample in which strong results are shown more often than they occur.

In this test the test system is Plasmodium falciparum. Briefly: Calibr Malaria Delayed Death Assay SOP. In kind it is functional, organism-based. Further details: scale not given: in the data most compounds retested in dose-response had high values. The note with it: concentration 4.99e-06 (unit not given; other assays of the set use mol/L).
Regarding `COc1cc(OC)nc(N2CCCC(c3nccn3CCN(C)C)C2)n1` (centres undefined), the “Percent Effect” value was -26.11%.
The figure for `Cc1nn(C)c(C)c1CC(=O)N1CCCC1Cn1cccn1` (centres undefined) is -102.7%; for `Cc1ccc(CN2CCc3onc(COc4cccnc4)c3C2)s1.O=C(O)C(F)(F)F.O=C(O)C(F)(F)F` it is 3.567%.
Next, `CCn1nc(C)c2ccn(CC(=O)NCCN3CCCCC3)c(=O)c21`: -46.75%; `Cc1cnn(CC2CCCCN2C(=O)c2cccc(C(N)=O)c2)c1` (centres undefined): -136.1%.
For `COCC1COCCC12CCN(S(=O)(=O)c1ccc(C)cc1)CC2` (centres undefined), the “Percent Effect” value is on record as -77.98%.
Next, `COc1ccccc1CN1C[C@@H]2COC[C@]2(COc2cccnc2)C1.O=C(O)C(F)(F)F.O=C(O)C(F)(F)F`: 52.99%.
Next, `Cn1cc(CN2C[C@H]3CCN(C(=O)c4cscn4)C[C@H]3C2)cn1.O=C(O)C(F)(F)F`: -59.18%; `Cc1c[nH]c(C(=O)N2CCCC2c2ccc(C(=O)N3CCSCC3)s2)n1` (centres undefined): -168.9%; `Cc1cc(C2CCCN2C(=O)NCc2c(C)cc(C)[nH]c2=O)on1` (centres undefined): -57.59%.
Next, `Cc1c(C)n(CC(O)CN2CCCCCC2)c2c(Cl)cccc12` (centres undefined): 50.38%.
With `CC(C(=O)NCc1cn2cc(Br)ccc2n1)S(C)(=O)=O` (centres undefined), the “Percent Effect” value is listed as -87.47%.
The figure for `CCn1nc(CC(C)C)cc1C(=O)NCCCN1CCOCC1` is -66.39%; for `Cc1ccc2nc(CN(C)Cc3[nH]nc4c3CCC4)[nH]c2c1C` it is 36.38%.
Next, `Cc1ccc(S(=O)(=O)Nc2ccc(-n3ccnc3C)nc2)cc1N(C)C`: -25.67%.
With `Cc1ccc(C(C(=O)NCCN2CCCCCC2)N(C)C)cc1` (centres undefined), the “Percent Effect” value was found to be 58.29%.
On to `Cc1cc(NC(=O)Cn2ccc(-c3ccc4c(c3)OCO4)n2)n(C)n1`, for which the “Percent Effect” value is listed as -110.5%.
Next, `CCOc1ccc(-c2cc(CCN)ccc2OC)cc1`: -62.01%.
For the compound `NCC1(c2cccc(C(F)(F)F)c2)CCC1`, the “Percent Effect” value is reported as 23%.
For the compound `CC(C)Nc1cc(N2CCC(n3cc(CCO)nn3)CC2)ncn1`, the “Percent Effect” value is recorded as -78.28%.
For the compound `CN(Cc1ccc(-n2cccn2)cc1)c1cc(N)nc(N)n1`, the “Percent Effect” value was 39.62%.
Turning to `CC(C)c1nc(C2CCCN2C(=O)CCn2cncn2)no1` (centres undefined), the “Percent Effect” value is given as -126.6%.
The figure for `O=C(C1CCC1)N1C(CN2CCOCC2)[C@]2(O)CC[C@H]1CC2` (some centres undefined) is -122.6%; for `Cn1nc2c(cc1=O)CN(c1nc3ccccc3s1)CC2` it is -163.5%.
Next, `COc1cc(CN2CCCCCC2c2cccs2)cc(OC)c1O` (centres undefined): -97.62%.
Next, `Cc1nn(C)c(C)c1S(=O)(=O)NCC1(C(N)=O)CCOCC1`: -35.42%; `CCOCCCNCc1cc2c(C)cc(C)cc2n2c(=O)n(C)nc12`: -70.5%; `COc1ncccc1CN1C[C@@H]2COC[C@]2(COc2cccnc2)C1.O=C(O)C(F)(F)F.O=C(O)C(F)(F)F.O=C(O)C(F)(F)F`: -33.52%.
Turning to `O=C(NCCn1cccc1)C(c1ccccc1)N1CCCC1` (centres undefined), the “Percent Effect” value is given as 54.29%.
As for `O=C(O)C(F)(F)F.O=C1COC2(CCN(c3ncccn3)CC2)CN1Cc1ccccn1`, the “Percent Effect” value worked out at -77.45%.
Next, `Cc1cnc(N2CC[C@@H]3OC(COCC(=O)N(C)C)CC[C@@H]32)nc1.O=C(O)C(F)(F)F` (some centres undefined): -36.79%; `O=C(O)C(F)(F)F.O=C(O)C(F)(F)F.O=C(O)c1c(-c2ccncc2)ncc2c1CCN(CC1CCOC1)C2` (centres undefined): -34.25%; `Cc1ccc(CN2CCCC3(CCN(Cc4ccc(C)o4)C3)C2)o1` (centres undefined): 14.98%.
Next, `CNS(=O)(=O)CC(=O)NC(C)Cc1ccccc1Br` (centres undefined): -190.6%.
The figure for `Cc1cc(S(=O)(=O)N2CCCN3CCCC3C2)ccc1F` (centres undefined) is 67.89%; for `CC(N)Cc1ccccc1Sc1ccccc1.O=C(O)/C=C\C(=O)O` (centres undefined) it is 77.8%.
For `COc1cccc(CN(C)C(=O)c2csc(-c3nnc[nH]3)n2)c1`, the “Percent Effect” value is recorded as -25.24%.
For the compound `CNS(=O)(=O)CCCN1CCCCCC1c1ccc(C)o1` (centres undefined), the “Percent Effect” value is reported as 7.133%.
`Cc1ccc(S(=O)(=O)N2CCN(C)C3(CCC(=O)N(C)CC3)C2)s1` (centres undefined): the “Percent Effect” value is reported as -170.6%.
The figure for `Cc1ccc(S(=O)(=O)N2CCN(C)c3ccncc32)cc1F` is 60.6%.
Next, `O=C(C1CCC2(CCN(Cc3cccnc3)CC2)CO1)N1CCCC1.O=C(O)C(F)(F)F.O=C(O)C(F)(F)F` (centres undefined): -51.34%; `COc1ccccc1CC(C)CC(=O)O` (centres undefined): -155.2%; `CC(=O)N1CCO[C@@H]2CN(C(=O)NCc3ccccc3)CC[C@@H]2C1`: -111.3%.
As to `CCOCCCn1c(NC(=O)c2cc(C)no2)nc2ccccc21`, the “Percent Effect” value is given as -48.09%.
Next, `CNS(=O)(=O)CCCN1CCCN(Cc2ccccc2)CC1C` (centres undefined): 57.31%.
Next, `Cc1cccc(N2CC[C@H]3CO[C@H](CN(C)Cc4ccco4)[C@H]3C2)n1`: 48.83%; `Cc1cnn(CC(=O)N(CC2CN(C)CCO2)c2nccs2)c1` (centres undefined): -66.52%; `CC(C)[C@H](NC(=O)NC1CCS(=O)(=O)C1)C(=O)NCc1ccccc1` (some centres undefined): -124.5%.
In the case of `O=C(CN1C[C@H]2CC[C@@H]1CN(Cc1ccccn1)C2)NCc1cccs1`, the “Percent Effect” value amounted to 67.17%.
Consider `CN1CCN(S(=O)(=O)c2cccnc2)c2cnccc21`, for which the “Percent Effect” value is reported as -116.1%.
The figure for `Cc1cccc(CN2C(=O)CO[C@@H]3CN(Cc4cnn(C)c4)C[C@H]32)c1.O=C(O)C(F)(F)F.O=C(O)C(F)(F)F` is -89.5%; for `CC(C)n1cc(N2CC(C(=O)N3CCc4ccccc4C3)CC2=O)cn1` (centres undefined) it is -62.91%.
Next, `CCn1ncc2c1C(COC)CN(Cc1ccc(C)o1)C2` (centres undefined): -90.58%; `Cc1nc(CN2CCO[C@H]3[C@@H](Oc4ccccn4)CC[C@@H]32)cs1.O=C(O)C(F)(F)F.O=C(O)C(F)(F)F`: -51.07%.
Regarding `COc1ccc(-c2ccccc2CN)c(OC)c1`, the “Percent Effect” value was found to be 59.74%.
`CC1CN(Cc2ccccc2)CCCN1CCCS(C)(=O)=O` (centres undefined): the “Percent Effect” value worked out at 50.52%.
Next, `NCC1Cc2cccc(-c3nccc(N4CCC(O)CC4)n3)c2O1` (centres undefined): 16.4%.
In the case of `CC(=O)C1(c2ccccc2)CCN(C(=O)C2CNCCO2)CC1` (centres undefined), the “Percent Effect” value is listed as -83.28%.
`CC(C)N1CCC(Cc2cc(-c3cc(F)ccc3C(=O)O)ncn2)C1` (centres undefined): the “Percent Effect” value is on record as -123.1%.
The figure for `CCC1CN(CC(=O)NCCN2CCCCC2)c2ccccc2S1` (centres undefined) is 71.16%; for `COCc1noc(CNc2nc(C3CCCC3)nc3c2CCNCC3)n1` it is 26.49%.
For `CCCn1c(C)c(CC(=O)NCC(N)=O)c2c1CC(C)(C)CC2=O`, the “Percent Effect” value is given as -28.28%.
The figure for `COCCCNC(=O)c1cc(-c2cnc(N3CCOCC3)nc2)cn1C.O=C(O)C(F)(F)F` is -55.95%.
Next, `Cc1cc(S(=O)(=O)N2C[C@H](C3CC3)[C@@H](N)C2)c(C)s1`: 85.63%.
The figure for `COCC(Nc1nc(N(C)C)nc2c1CCNCC2)c1ccccn1` (centres undefined) is -46.74%.
Take `O=C(O)C(F)(F)F.O=C(c1cccnc1)N1CCC2(CC1)CC(Oc1ccccc1)CO2` (centres undefined): the “Percent Effect” value is on record as -74.94%.
Take `Cc1nc[nH]c1CN1CCC(C2CCN(CCc3ccccc3)C2)CC1` (centres undefined): the “Percent Effect” value is reported as 9.569%.
The figure for `Cc1ccccc1C1CCN(CCNC(=O)CS(C)(=O)=O)C1` (centres undefined) is -6.702%.
In the case of `CN1CCC2(CCCN(S(=O)(=O)c3ccc(-c4cnco4)s3)C2)C1` (centres undefined), the “Percent Effect” value is reported as 50.7%.
Turning to `Cc1nonc1CN(C)Cc1nc(-c2cccc(F)c2F)oc1C`, the “Percent Effect” value was -82.79%.
Turning to `N[C@H]1CN(S(=O)(=O)c2cccnc2)C[C@@H]1C1CC1`, the “Percent Effect” value is recorded as -65.5%.
Next, `CC(C)c1nn(C)c(Cl)c1CNCC(O)c1cccc(F)c1.Cl` (centres undefined): 81.83%; `NCC1Cc2cc(-c3cncc(C(=O)N4CCCCC4)n3)cc(F)c2O1` (centres undefined): 51.14%.
Next, `N#Cc1nc(COc2ccc3c(c2)OCO3)oc1NC1CC1`: -68.74%; `CCc1n[nH]c(C2CN(C(=O)CCCn3cccn3)CCO2)n1` (centres undefined): -94.04%; `COc1ccccc1CCNC(=O)NCC(=O)Nc1cccnc1`: -188.8%.
Next, `CCc1ccc2nc(-c3cnn(C)c3)cc(C(=O)N3CCOCC3)c2c1`: -101.2%.
Turning to `Cc1cc2n(n1)CC(CNC1CCN(CCc3ccccc3)CC1)CN2` (centres undefined), the “Percent Effect” value worked out at 67.68%.
The figure for `Cn1cccc1C(=O)N1CCN(Cc2cccnc2)c2ncccc2C1.O=C(O)C(F)(F)F.O=C(O)C(F)(F)F` is -59.69%; for `CC(C)c1nn(C)c(N(C)C)c1CNCC(O)c1ccccc1F` (centres undefined) it is -90.64%.
The figure for `CCc1ncc2c(n1)CN(Cc1nnc(CC)o1)CC2` is -50.82%; for `O=C(c1cc(C2CC2)no1)N1C[C@H]2CC[C@@H]1CN(Cc1ccccn1)C2` it is 5.083%.
For the compound `CN(CC1Cc2ccccc2CN1C)c1nc(N)nc2c1CCNCC2` (centres undefined), the “Percent Effect” value is -16.74%.
Next, `COc1cccc(CN2CCCCCC2c2cccc(C)c2)c1O` (centres undefined): 56.55%; `Clc1ccc(N2CCC(C3CCN(Cc4cccnc4)CC3)C2)nc1` (centres undefined): 9.118%.
With `CN(Cc1cc2n(n1)CCCNC2)Cc1n[nH]c2c1CCC2`, the “Percent Effect” value is given as -43.74%.
Turning to `Cn1nc(C(=O)N2CCCC2)c(F)c1NC(=O)Cc1ccccc1`, the “Percent Effect” value is listed as -43.72%.
As to `NCC1Cc2cc(-c3cncc(C(=O)N4CCOCC4)n3)cc(Cl)c2O1` (centres undefined), the “Percent Effect” value is reported as -15.5%.
The figure for `CN(Cc1ccco1)C[C@H]1OC[C@@H]2CCN(Cc3ccncc3)C[C@@H]21.O=C(O)C(F)(F)F.O=C(O)C(F)(F)F.O=C(O)C(F)(F)F` is -2.031%; for `OCc1ccccc1CNCC1CNc2ccnn2C1` (centres undefined) it is -1.893%.
Regarding `CCN1CCCC2(CCN(Cc3nnc(C4CC4)o3)C2)C1=O` (centres undefined), the “Percent Effect” value is -40.49%.
Next, `OC(CNc1nc(C2CCCC2)nc2c1CCNCC2)C(F)(F)F` (centres undefined): 63.72%; `O=C(NC[C@H]1C[C@@H]2CCN1C[C@@H]2CN1CCCCC1)Nc1ccccc1`: -35.07%.
Next, `Cc1ccc(C(=O)N2CCN(c3ccnc4ccsc34)CC2)o1`: 5.694%; `Cc1ccc(S(=O)(=O)N2CCC(S(=O)(=O)c3nncn3C)CC2)cc1C`: -38.79%.
The figure for `COc1ccc(-c2c(C)nn3c(=N)c(C#N)n[nH]c23)cc1OC` is 87.26%.
`CN(Cc1cccnc1)c1nccc(N2CCN[C@H]3CS(=O)(=O)C[C@H]32)n1`: the “Percent Effect” value was -59%.
For `Cc1noc(-c2ccnc(N3CCC(CN4CCOCC4)CC3)c2)n1`, the “Percent Effect” value is reported as -57.29%.
Next, `CCn1ncc2c1C(COC)CN(Cc1cnn(C)c1)C2` (centres undefined): -1.77%; `OC1CCN(c2ccnc3c(F)cc(Br)cc23)CC1`: -18.79%; `CN1CCCC2(CCN(C(=O)c3ccncc3)C2)C1` (centres undefined): -70.03%.
Consider `CN1CCC2(CCN(S(=O)(=O)c3ccc(-c4cnco4)s3)CC2)C1`, for which the “Percent Effect” value was 67.52%.
For `Cc1cc2n(n1)CC(CNC1CCN(Cc3ccccn3)CC1)CN2` (centres undefined), the “Percent Effect” value came out at -56.82%.
The figure for `COCCN1CCC(CNC(=O)CCc2cc(F)ccc2F)C1` (centres undefined) is -6.086%.
